Assay results as given in PMC7862700, “An all-to-all approach to the identification of sequence-specific readers for epigenetic DNA modifications on cytosine”.

How the values were obtained:
Experiment in all cases: DAPPL (digital affinity profiling via proximity ligation, sequencing); 10 mM Tris-HCl pH 7.5, 50 mM NaCl, 1 mM DTT, 4% glycerol, room temperature, 30 min; GST-TFs on glutathione beads, 16-mer random dsDNA library, 0.1% formaldehyde crosslink after washing; high values mean tight binding
Details in all cases: protein: recombinant; tags: N-terminal GST; dsDNA, one strand shown
ELK1 = target: T1, ELK1 (Homo sapiens, UniProt P19419 1-428)
T1 sequence: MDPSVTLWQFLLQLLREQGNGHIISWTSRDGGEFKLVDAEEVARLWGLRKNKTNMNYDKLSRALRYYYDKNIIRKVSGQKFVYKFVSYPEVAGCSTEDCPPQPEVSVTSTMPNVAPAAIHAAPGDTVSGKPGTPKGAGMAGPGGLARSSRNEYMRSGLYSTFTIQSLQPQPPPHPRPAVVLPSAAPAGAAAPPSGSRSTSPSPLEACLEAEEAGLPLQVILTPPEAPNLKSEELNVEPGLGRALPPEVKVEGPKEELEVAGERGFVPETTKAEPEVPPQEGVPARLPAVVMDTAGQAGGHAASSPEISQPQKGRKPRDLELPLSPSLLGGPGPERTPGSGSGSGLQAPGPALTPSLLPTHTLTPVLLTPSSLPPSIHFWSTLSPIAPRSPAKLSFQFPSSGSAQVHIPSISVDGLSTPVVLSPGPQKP
Procedure, shortened: (§1)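 A tag-only sample was pooled with DNA-barcoded human transcription factors that had been expressed in yeast as GST fusions and captured on glutathione beads. The pools were incubated for 30 min at room temperature with 200 nmole of a random double-stranded 16-mer DNA library in Tris/NaCl/DTT/glycerol buffer, then washed, crosslinked with 0.1% formaldehyde, proximity-ligated (BsaI/T4 ligase, 1 h, 37 °C), PCR-amplified and sequenced on an Illumina NextSeq500. Binding signal is each hexamer's read frequency for a factor divided by its frequency for the tag-only sample.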

ERG = target: T2, ERG (Homo sapiens, UniProt P11308 1-479)
T2 sequence: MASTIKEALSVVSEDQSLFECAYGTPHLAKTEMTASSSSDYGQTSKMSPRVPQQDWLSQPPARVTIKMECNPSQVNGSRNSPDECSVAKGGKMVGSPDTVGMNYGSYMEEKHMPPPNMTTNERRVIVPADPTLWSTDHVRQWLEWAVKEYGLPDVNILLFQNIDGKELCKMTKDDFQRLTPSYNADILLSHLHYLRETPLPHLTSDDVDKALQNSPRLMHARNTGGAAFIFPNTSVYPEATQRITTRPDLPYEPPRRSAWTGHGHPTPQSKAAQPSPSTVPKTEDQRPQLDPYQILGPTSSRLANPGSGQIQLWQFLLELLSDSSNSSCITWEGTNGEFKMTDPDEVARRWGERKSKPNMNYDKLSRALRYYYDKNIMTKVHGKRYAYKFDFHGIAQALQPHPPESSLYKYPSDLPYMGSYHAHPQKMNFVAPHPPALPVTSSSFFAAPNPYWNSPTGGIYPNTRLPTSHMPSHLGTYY
Procedure, shortened: as §1

ETV5 = ETV5 (Homo sapiens, UniProt P41161 1-510)
Procedure, shortened: as §1

ELK4 = target: T3, ELK4 (Homo sapiens, UniProt P28324-2 1-405)
T3 sequence: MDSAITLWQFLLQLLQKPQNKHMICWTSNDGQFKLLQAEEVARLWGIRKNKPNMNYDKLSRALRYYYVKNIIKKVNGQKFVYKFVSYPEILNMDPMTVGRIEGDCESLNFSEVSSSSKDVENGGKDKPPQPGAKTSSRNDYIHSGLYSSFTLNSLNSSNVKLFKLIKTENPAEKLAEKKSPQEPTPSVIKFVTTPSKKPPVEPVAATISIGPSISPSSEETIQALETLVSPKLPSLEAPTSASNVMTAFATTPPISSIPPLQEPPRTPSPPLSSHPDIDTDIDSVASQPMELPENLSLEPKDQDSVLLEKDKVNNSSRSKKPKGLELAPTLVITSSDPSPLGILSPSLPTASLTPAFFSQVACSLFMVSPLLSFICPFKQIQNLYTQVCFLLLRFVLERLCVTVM
Procedure, shortened: as §1

ETV2 = target: T4, ETV2 (Homo sapiens, UniProt O00321 1-342)
T4 sequence: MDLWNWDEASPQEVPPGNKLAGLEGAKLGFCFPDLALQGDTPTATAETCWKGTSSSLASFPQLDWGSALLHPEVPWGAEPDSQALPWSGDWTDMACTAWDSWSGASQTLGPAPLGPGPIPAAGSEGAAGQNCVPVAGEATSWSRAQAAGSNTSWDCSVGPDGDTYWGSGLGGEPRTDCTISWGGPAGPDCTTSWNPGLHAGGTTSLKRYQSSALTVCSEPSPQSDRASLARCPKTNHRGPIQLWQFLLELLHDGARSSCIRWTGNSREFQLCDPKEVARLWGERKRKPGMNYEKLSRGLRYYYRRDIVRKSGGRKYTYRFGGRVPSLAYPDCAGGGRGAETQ
Procedure, shortened: as §1

ETV1 = ETV1 (Homo sapiens, UniProt P50549 1-477)
Procedure, shortened: as §1

ETV3L = target: T5, ETV3L (Homo sapiens, UniProt Q6ZN32 1-361)
T5 sequence: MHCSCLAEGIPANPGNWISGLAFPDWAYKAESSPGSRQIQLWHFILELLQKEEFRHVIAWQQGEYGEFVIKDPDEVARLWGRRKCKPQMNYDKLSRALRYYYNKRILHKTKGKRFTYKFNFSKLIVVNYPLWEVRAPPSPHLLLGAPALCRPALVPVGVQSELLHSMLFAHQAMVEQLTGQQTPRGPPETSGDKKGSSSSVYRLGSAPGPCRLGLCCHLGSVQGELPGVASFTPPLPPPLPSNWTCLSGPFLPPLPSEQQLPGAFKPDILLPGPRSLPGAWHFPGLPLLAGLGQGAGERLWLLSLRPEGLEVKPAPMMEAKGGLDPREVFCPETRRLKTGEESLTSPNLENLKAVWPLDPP
Procedure, shortened: as §1

ETS2 = target: T6, ETS2 (Homo sapiens, UniProt P15036 1-469)
T6 sequence: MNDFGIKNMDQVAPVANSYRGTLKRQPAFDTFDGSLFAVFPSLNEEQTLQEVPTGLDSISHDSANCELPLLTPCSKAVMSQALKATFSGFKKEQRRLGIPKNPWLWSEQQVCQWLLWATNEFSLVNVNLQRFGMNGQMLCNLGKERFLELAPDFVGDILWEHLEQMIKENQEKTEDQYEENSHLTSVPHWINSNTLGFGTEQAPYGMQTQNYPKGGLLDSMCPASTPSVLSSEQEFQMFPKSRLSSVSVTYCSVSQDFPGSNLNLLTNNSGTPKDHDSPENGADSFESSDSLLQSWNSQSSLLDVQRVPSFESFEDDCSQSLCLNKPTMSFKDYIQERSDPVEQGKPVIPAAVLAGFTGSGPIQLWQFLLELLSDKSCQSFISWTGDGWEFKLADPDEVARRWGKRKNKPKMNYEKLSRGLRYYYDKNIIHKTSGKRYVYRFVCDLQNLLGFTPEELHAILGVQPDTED
Procedure, shortened: as §1

SPDEF = target: T7, SPDEF (Homo sapiens, UniProt O95238 1-335)
T7 sequence: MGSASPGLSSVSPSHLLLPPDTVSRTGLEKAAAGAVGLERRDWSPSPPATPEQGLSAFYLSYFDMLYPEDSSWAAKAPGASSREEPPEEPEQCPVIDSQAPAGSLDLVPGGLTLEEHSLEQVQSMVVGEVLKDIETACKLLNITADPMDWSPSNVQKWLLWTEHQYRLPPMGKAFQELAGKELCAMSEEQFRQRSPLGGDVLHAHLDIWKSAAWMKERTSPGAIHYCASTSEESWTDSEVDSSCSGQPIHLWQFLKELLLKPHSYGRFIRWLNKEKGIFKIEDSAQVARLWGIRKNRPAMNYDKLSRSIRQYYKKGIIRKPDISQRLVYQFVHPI
Procedure, shortened: as §1

ETV7 = target: T8, ETV7 (Homo sapiens, UniProt Q9Y603 1-341)
T8 sequence: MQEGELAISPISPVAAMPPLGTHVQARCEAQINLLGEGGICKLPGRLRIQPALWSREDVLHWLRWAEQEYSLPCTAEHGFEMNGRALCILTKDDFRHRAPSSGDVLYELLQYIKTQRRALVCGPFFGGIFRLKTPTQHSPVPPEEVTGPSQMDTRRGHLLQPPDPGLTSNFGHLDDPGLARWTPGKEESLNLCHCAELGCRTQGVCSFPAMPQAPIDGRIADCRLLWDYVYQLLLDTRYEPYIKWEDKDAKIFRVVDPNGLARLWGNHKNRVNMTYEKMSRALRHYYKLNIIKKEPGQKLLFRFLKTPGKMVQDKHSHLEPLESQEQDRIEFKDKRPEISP
Procedure, shortened: as §1

ETV3 = target: T9, ETV3 (Homo sapiens, UniProt P41162-2 1-143)
T9 sequence: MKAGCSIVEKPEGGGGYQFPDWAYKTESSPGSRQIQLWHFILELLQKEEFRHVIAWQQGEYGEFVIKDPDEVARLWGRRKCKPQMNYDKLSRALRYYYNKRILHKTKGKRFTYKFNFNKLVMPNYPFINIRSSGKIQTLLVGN
Procedure, shortened: as §1

ETV6 = ETV6 (Homo sapiens, UniProt P41212 1-452)
Procedure, shortened: as §1

Sequence of ETV1 (P50549 whole entry): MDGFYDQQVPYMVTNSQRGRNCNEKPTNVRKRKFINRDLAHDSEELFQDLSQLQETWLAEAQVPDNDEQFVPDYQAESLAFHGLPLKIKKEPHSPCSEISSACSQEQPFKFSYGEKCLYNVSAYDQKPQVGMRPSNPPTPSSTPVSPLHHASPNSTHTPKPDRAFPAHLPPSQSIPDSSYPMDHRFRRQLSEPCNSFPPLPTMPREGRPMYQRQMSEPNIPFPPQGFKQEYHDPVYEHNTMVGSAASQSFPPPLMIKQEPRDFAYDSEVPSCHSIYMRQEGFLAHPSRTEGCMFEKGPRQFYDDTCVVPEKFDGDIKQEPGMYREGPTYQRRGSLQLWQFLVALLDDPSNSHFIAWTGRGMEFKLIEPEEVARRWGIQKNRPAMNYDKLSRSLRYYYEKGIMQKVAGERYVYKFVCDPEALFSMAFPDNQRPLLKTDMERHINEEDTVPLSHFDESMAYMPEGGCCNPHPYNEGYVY
Sequence of ETV5 (P41161 whole entry): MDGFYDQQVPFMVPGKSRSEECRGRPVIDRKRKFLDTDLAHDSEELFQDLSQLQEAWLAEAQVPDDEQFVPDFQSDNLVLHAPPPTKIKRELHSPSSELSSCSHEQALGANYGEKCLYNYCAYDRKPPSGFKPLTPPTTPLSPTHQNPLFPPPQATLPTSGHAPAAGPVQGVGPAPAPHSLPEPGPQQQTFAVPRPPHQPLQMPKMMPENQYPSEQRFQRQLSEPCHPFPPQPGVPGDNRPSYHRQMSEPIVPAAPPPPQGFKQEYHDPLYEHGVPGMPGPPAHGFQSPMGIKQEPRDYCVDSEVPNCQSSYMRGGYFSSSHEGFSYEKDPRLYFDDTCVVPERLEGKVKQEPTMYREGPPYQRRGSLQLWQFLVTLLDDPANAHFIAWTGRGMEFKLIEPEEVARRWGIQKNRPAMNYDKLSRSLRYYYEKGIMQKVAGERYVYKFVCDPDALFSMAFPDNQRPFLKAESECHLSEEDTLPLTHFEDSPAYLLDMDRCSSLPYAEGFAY
Sequence of ETV6 (P41212 whole entry): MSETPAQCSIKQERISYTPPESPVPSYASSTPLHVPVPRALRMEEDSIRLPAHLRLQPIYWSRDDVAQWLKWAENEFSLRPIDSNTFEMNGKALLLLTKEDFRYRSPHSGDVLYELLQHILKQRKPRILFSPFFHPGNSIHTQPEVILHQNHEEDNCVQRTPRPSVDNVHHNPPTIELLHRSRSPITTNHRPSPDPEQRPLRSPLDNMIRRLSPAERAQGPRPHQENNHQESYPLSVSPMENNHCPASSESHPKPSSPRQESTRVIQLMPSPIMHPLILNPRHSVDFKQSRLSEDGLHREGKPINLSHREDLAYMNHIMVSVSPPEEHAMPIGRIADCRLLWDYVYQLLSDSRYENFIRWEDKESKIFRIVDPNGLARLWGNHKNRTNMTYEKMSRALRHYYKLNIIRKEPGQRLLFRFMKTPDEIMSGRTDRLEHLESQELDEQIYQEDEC

**Q.** TCAGTT was tested. Which binding signal (ELK1) did it give?
**A.** 1.03 fold enrichment (6-mer frequency, TF over GST control)

**Q.** What about the binding signal (ERG) of the same sequence?
**A.** 1.03 fold enrichment (6-mer frequency, TF over GST control)

**Q.** And the binding signal (ETV5)?
**A.** 1 fold enrichment (6-mer frequency, TF over GST control)

**Q.** And the binding signal (ELK4)?
**A.** 1.08 fold enrichment (6-mer frequency, TF over GST control)

**Q.** What about the binding signal (ETV2) of the same sequence?
**A.** 1.05 fold enrichment (6-mer frequency, TF over GST control)

**Q.** And the binding signal (ETV1)?
**A.** 1.04 fold enrichment (6-mer frequency, TF over GST control)

**Q.** What about the binding signal (ETV3L) of the same sequence?
**A.** 1.05 fold enrichment (6-mer frequency, TF over GST control)

**Q.** What about the binding signal (ETS2) of the same sequence?
**A.** 1.04 fold enrichment (6-mer frequency, TF over GST control)

**Q.** What about the binding signal (SPDEF) of the same sequence?
**A.** 1.04 fold enrichment (6-mer frequency, TF over GST control)

**Q.** And the binding signal (ETV7)?
**A.** 1.02 fold enrichment (6-mer frequency, TF over GST control)

**Q.** What about the binding signal (ETV3) of the same sequence?
**A.** 1.05 fold enrichment (6-mer frequency, TF over GST control)

**Q.** And the binding signal (ETV6)?
**A.** 1.03 fold enrichment (6-mer frequency, TF over GST control)
